High-throughput results deposited in PubChem BioAssay by National Center for Advancing Translational Sciences (NCATS).
This is a sample that favours compounds with a hit; in the whole collection about 3.3% have one here.
Sm TGR inh: S. mansoni TGR enzyme inhibition | 360,000 compounds, 3% hits | purified TGR, DTNB reduction, TNB absorbance 405 nm | Potency, µM (series often up to 114 µM), inactives show top-dose activity change, negative = inhibition, actives largely listed as inhibitors | AID 485364; further: nearly all actives have a fitted effect of over 60% in size
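First, TGR (20 nM dispensed) and NADPH were mixed with compound. Second, a 15 min room-temperature incubation followed. Third, further NADPH and then DTNB were added to start the reaction. Finally, TNB absorbance was monitored kinetically.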
AmpC inh no detg: blocks E. coli AmpC beta-lactamase in detergent-free assay; AmpC nitrocefin hydrolysis, absorbance 480 nm, 0.0001% Triton; Potency, µM (top dose mostly 57.1 µM), for the others: top-dose activity change, negative = inhibition, usual class: inhibitors; 330,000 compounds, 0.52% hits; AID 485341;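 further: plate controls were no compound for no effect and no enzyme for full effect; nearly all actives have a fitted effect of over 20% in size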
Target sequence (P00811 whole entry, looked up): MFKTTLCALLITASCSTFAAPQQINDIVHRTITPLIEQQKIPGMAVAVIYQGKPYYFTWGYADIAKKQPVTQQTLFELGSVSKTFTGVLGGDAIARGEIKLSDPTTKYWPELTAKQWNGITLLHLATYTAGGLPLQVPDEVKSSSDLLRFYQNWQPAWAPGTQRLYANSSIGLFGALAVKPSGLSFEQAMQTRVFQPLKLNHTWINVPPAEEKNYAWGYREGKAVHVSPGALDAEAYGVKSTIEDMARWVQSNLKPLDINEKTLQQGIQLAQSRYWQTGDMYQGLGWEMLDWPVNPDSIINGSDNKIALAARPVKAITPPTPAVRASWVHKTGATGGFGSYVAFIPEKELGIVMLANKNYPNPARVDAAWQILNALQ
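AmpC (5.3 nM in the dispensed reagent) in 20 mM phosphate pH 7.0 with 0.01% (detergent screen) or 0.0001% Triton X-100 was preincubated with compounds for 15 min at room temperature. Nitrocefin was then added from an 800 uM solution, and hydrolysis was followed at 480 nm.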
AmpC inh detg: inhibitors of E. coli AmpC beta-lactamase with detergent; AID 485294; P00811; 370,000 compounds, 0.041% hits; AmpC hydrolysis of nitrocefin, absorbance 480 nm, 0.01% Triton; Potency, µM (highest dose often 114 µM), without a hit: at the top dose activity change, negative = inhibition, hits mostly inhibitors;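 further: 0% = no-compound wells and -100% = no-enzyme wells; nearly all actives have a fitted effect of over 25% in size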
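20 mM phosphate pH 7.0 + 0.01% (detergent screen) or 0.0001% Triton X-100; 5.3 nM AmpC reagent; cpd preinc 15 min RT; nitrocefin (800 uM stock) to start; A480 q20 s × 4 min; Activity was normalised to no-enzyme and no-compound control wells.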
* hit, by the source's call; ? = inconclusive; / = not tested or not shown; [ ] = another dose, or the depositor's remark. The call rests on the fitted dose curve; in most records, active means well fitted curve in the direction sought with a large enough effect; inconclusive means small, poorly fitted or top-dose-only effect, or another doubt; inactive means no such curve, though single readings can be large; an effect the other way counts as inactive or inconclusive. Unless noted, on the % scale 0 is the no-effect control and ±100 the full control effect; potency means the concentration at half of the fitted maximal effect.

SMILES | Sm TGR inh | AmpC inh no detg | AmpC inh detg
C[n+]1ccccc1/C=C/c1c(F)cccc1F | 13µM* | -22% | ?
C[n+]1ccccc1/C=C/c1ccccc1Cl | 22µM* | -16% | ?
Cc1ccc(-c2nc(CS(=O)(=O)CC(=O)NCCc3ccccc3)c(C)o2)cc1 | 1% | / | 10%
Cc1ccc2[nH]c(CSc3nnc(NC(=O)c4ccc(Cl)cc4)s3)cc(=O)c2c1 | 7% | / | 7%
CCc1nnc(NS(=O)(=O)c2ccc(NC(=S)NC(=O)c3ccc(Br)cc3)cc2)s1 | ? | -8% | ?
O=C(NCCS(=O)(=O)N1CCN(c2ccccc2F)CC1)C(c1ccccc1)c1ccccc1 | -1% | / | -6%
Cc1ccc(NC(=O)c2ccc(OC(=O)COc3ccc(Cl)cc3C)cc2)cc1 | 2% | -11% | ?
C=CCN(C)CC/C=C1\c2ccccc2CSc2ccccc21 | -30% | 30% | -10%
O=C1CC(c2ccc(Cl)cc2)CC(=O)C1CS(=O)(=O)c1ccccc1 (stereo not drawn) | 0.63µM* | -48% | 4%
CCOC(=O)C1CCCN(Cc2cn3c(-c4cccc(Br)c4)nnc3s2)C1 (stereo not drawn) | -3% | / | 17%
COCCOC(=O)c1c(C)oc2c1cc(NS(=O)(=O)c1ccc(Cl)c(C)c1)c1ccccc12 | -10% | / | 12%
Cc1ccccc1CS(=O)(=O)c1ccc(C(=O)N2CCC(C)CC2)cc1[N+](=O)[O-] | 89µM* | -13% | 0%
Cc1ccc2[nH]c(=O)c(C(c3nnnn3CC3CCCO3)N3CCOCC3)cc2c1 (stereo not drawn) | -3% | -20% | -19%
Cc1ccc(C)c(C(C)NC(=O)CC#N)c1 (stereo not drawn) | / | -11% | -9%
COc1ccc(C(=O)NCC(c2ccc3c(c2)OCO3)N2CCN(C)CC2)cc1OC (stereo not drawn) | 5% | / | 7%
CC1=C(C(=O)Nc2ccccc2)C(c2ccc(C(=O)O)cc2)n2ncnc2N1 (stereo not drawn) | -2% | / | 10%
Cc1ccc(OCCSc2nc3ccccc3n2CC(=O)N2CCCCC2)c(C)c1 | 21% | / | 10%
Cc1ccc(S(=O)(=O)c2cc3ccccc3oc2=Nc2ccc3c(c2)OCCO3)cc1 | 0% | 3.2µM* | -5%
Cc1ccc(NC(=O)CC2Sc3ccccc3NC2=O)c(C)c1 (stereo not drawn) | -1% | / | 10%
COCCNC(=O)CSc1nnc(-c2ccc(OC)c(OC)c2)c(-c2ccc(OC)c(OC)c2)n1 | 0% | / | -1%
COC(=O)c1ccc(NC2=C(Cl)C(=O)OC2OC(=O)c2ccccc2)cc1 (stereo not drawn) | ? | 4.5µM* | 10µM*
COC(=O)C1=C(C)NC(=O)NC1c1ccc([N+](=O)[O-])o1 (stereo not drawn) | ? | -32% | -1%
CCOc1ccc(NC(c2ccccn2)c2oc(CO)cc(=O)c2O)cc1 (stereo not drawn) | 10µM* | -13% | -1%
Cc1ccc2c3c(cccc13)-c1ccccc1C2=O | 8% | -20% | ?
c1ccc(N/N=C(\Cc2nc3ccccc3[nH]2)c2ccccc2)cc1 | -2% | -31% | -7%
SMILES | Sm TGR inh | AmpC inh no detg | AmpC inh detg
COc1cc(-c2noc(-c3ccc(NCc4ccco4)c([N+](=O)[O-])c3)n2)cc(OC)c1OC | -18% | / | 19%
COC(=O)CS(=O)(=O)c1nnc([C@H](Cc2ccccc2)NC(=O)OC(C)(C)C)o1 | 1.4µM* | ? | 35µM*
Brc1ccc(Nc2c3c(nc4nncn24)CCC3)cc1 | 35µM* | / | 0%
Cc1cccc(CN2CCN(C(=O)Cc3ccccc3)CC2)c1 | -20% | 28% | ?
Cc1nc(CC(=O)Nc2cccc(C)c2C)cs1 | 2% | / | -7%
O=C(c1ccccc1)c1cc(Cl)ccc1N1C(=O)C=CC1=O | 0.79µM* | -43%[11.4 µM] | ?
Cc1ccc(OC(=O)c2ccc(Cl)c([N+](=O)[O-])c2)cn1 | 50µM* | -17% | 3%
COc1ccc(-n2nc3c(=O)[nH][nH]c3cc2=O)cc1 | -13% | -16% | 3%
CCOC(=O)c1ccc(N2C(=O)C3CCCN3C2=S)cc1 (stereo not drawn) | 9% | -18% | ?
CC1=C(c2ccc(Cl)cc2)S(=O)(=O)NC1=NCCCN1CCN(c2cc(C)ccc2C)CC1 | -1% | / | 17%
Cc1ccccc1N1CC(C(=O)Nc2nnc(SCC(=O)Nc3nccs3)s2)CC1=O (stereo not drawn) | 0% | 28µM* | 6%
CCOc1ccc(-c2nnc(SCC(=O)NCc3ccccc3Cl)o2)cc1 | 20µM* | / | 22%
Cc1c(NC(=O)C(C)Oc2ncnc3ccccc23)c(=O)n(-c2ccccc2)n1C (stereo not drawn) | -3% | -19% | ?
CCOc1ccc(C(=O)Nc2c(C(=O)c3ccc(OC)cc3)oc3ccccc23)cc1 | -5% | / | 22%
O=[N+]([O-])C(/C=C(/Cl)[N+](=O)[O-])=C(N1CCCCC1)N1CCCCC1 | 25µM* | 4% | 0%
COc1cc(C2c3c(oc4ccccc4c3=O)C(=O)N2c2nnc(C(C)C)s2)cc(OC)c1OC (stereo not drawn) | -2% | / | 20%
CCOC(=O)N1CC=C2C(C#N)=C(N)C(C#N)(C#N)[C@H](c3ccsc3)[C@H]2C1 | ? | -23% | -6%
Cc1ccc(Cn2c(=O)n(Cc3ccccc3)c(=O)c3c(C)c(C)sc32)cc1 | 1% | / | 20%
O=C(CCCCCn1c(=O)c2sccc2n(CC(=O)Nc2ccccc2F)c1=O)NCc1ccc2c(c1)OCO2 | 5% | / | 21%
CN(C)C1C(=O)C(C(N)=O)=C(O)C2(O)C(=O)C3=C(O)c4c(O)cccc4C(C)(O)C3C(O)C12 (stereo not drawn) | 32µM* | -55% | ?
Cc1ccc(NC(=O)C2CCCN(S(=O)(=O)c3c(C)n[nH]c3C)C2)c(C)c1 (stereo not drawn) | 9% | / | 1%
CC(=O)c1ccc(NC(=O)COC(=O)c2ccccc2Nc2ccccc2)cc1 | 0% | -22% | 0%
CC(=O)c1ccc(N2CCN(C(=O)C3CCN(S(=O)(=O)c4c(C)noc4/C=C/c4ccccc4F)CC3)CC2)cc1 | -6% | / | 1%
Cc1cccc(N(C)S(=O)(=O)c2nnc(NC(=O)c3ccco3)s2)c1 | -31% | -24% | -8%
O=C(NNS(=O)(=O)c1ccc(Cl)cc1)c1cc(-c2ccccc2)nc2ccccc12 | -11% | 28µM* | -5%
O=c1[nH][nH]c2cc(=O)n(-c3cccc(C(F)(F)F)c3)nc12 | -12% | 20µM* | 2%
COc1ccccc1NC1=C(Cl)C(=O)OC1OC(=O)c1ccco1 (stereo not drawn) | ? | -19% | 1%
COc1cccc(C2=NO[C@@H]3C(=O)N(Cc4ccccc4)C(=O)[C@H]23)c1OC | 50µM* | -25% | -7%
CCc1nc2ccccc2n2c(-c3ccccc3)c3c(=O)n(C)c(=O)n(C)c3c12 | 4% | / | 15%
Cc1ccc(S(=O)(=O)N2CCN(C(=O)N(C)C)CC2)cc1C | -19% | -6% | -2%
